# From PubChem BioAssay AID1159580 (chemical genetic matrix, 2015)
# Where “and” joins values, the source holds several entries; their conditions need not be identical. Equal values may be shown once. Out of some 5,500 compounds screened, about 2,000 (36%) were called active. Inconclusive results (about 18%) are left out. This is one part of the list. A number with no mark means an inactive call. Rule as the data show it: active = normalized growth mostly below about 0.91 (no sharp cut-off); inconclusive = no clear call, values can overlap the other calls; inactive = mostly above about 0.92.
# Experiment: chemical genetic growth profiling, strain panel (AID 1159580);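 also: tested at 20 µM; growth read once vehicle control cultures reached saturation at 30 °C; 1 = growth at the plate median or of vehicle wells; lower values mean less growth of the strain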
# Details: S. cerevisiae deletion strains, growth OD
smiles,measurement,setting,value
O=C1[C@H](CCC(O)c2ccc(F)cc2)[C@@H](c2ccc(O)cc2)N1c1ccc(F)cc1 (stereo partly specified),normalized growth,"locus YAL013W, strain DEP1, active compounds read low",0.988
same,normalized growth,"locus YAL021C, strain ccr4, active compounds read low",0.999
same,normalized growth,"locus YAL026C, strain drs2, active compounds read low",0.976
same,normalized growth,"locus YAL030W, strain snc1, active compounds read low",0.968
same,normalized growth,"locus YBL061C, strain skt5, active compounds read low",0.973
same,normalized growth,"locus YBR009C, strain hhf1, active compounds read low",0.981
same,normalized growth,"locus YBR021W, strain FUR4, active compounds read low",0.962
same,normalized growth,"locus YBR023C, strain chs3, active compounds read low",0.979
same,normalized growth,"locus YBR171W, strain sec66, active compounds read low",0.95
same,normalized growth,"locus YBR229C, strain ROT2, active compounds read low",0.99
same,normalized growth,"locus YBR231C, strain swc5, active compounds read low",0.976
same,normalized growth,"locus YBR279W, strain paf1, active compounds read low",0.987
same,normalized growth,"locus YCL011C, strain gbp2, active compounds read low",0.995
same,normalized growth,"locus YCL016C, strain dcc1, active compounds read low",0.992
same,normalized growth,"locus YCL029C, strain bik1, active compounds read low",0.968
same,normalized growth,"locus YCL069W, strain vba3, active compounds read low",0.97
same,normalized growth,"locus YCR088W, strain abp1, active compounds read low",0.967
same,normalized growth,"locus YDL005C, strain med2, active compounds read low",0.956
same,normalized growth,"locus YDL035C, strain GPR1, active compounds read low",0.989
same,normalized growth,"locus YDL040C, strain nat1, active compounds read low",0.979
same,normalized growth,"locus YDL074C, strain BRE1, active compounds read low",0.985
same,normalized growth,"locus YDL101C, strain DUN1, active compounds read low",0.985
same,normalized growth,"locus YDL134C, strain PPH21, active compounds read low",0.988
same,normalized growth,"locus YDL185W, strain tfp1, active compounds read low",0.966
same,normalized growth,"locus YDL192W, strain arf1, active compounds read low",0.977
same,normalized growth,"locus YDR001C, strain nth1, active compounds read low",0.976
same,normalized growth,"locus YDR069C, strain doa4, active compounds read low",0.966
same,normalized growth,"locus YDR101C, strain arx1, active compounds read low",0.981
same,normalized growth,"locus YDR137W, strain rgp1, active compounds read low",1.01
same,normalized growth,"locus YDR150W, strain NUM1, active compounds read low",0.986
same,normalized growth,"locus YDR159W, strain sac3, active compounds read low",0.931
same,normalized growth,"locus YDR162C, strain NBP2, active compounds read low",1
same,normalized growth,"locus YDR195W, strain ref2",0.915
same,normalized growth,"locus YDR297W, strain sur2, active compounds read low",0.988
same,normalized growth,"locus YDR318W, strain mcm21, active compounds read low",0.98
same,normalized growth,"locus YDR334W, strain swr1, active compounds read low",0.983
same,normalized growth,"locus YDR335W, strain msn5, active compounds read low",0.959
same,normalized growth,"locus YDR388W, active compounds read low",0.972
same,normalized growth,"locus YDR392W, strain spt3, active compounds read low",1.03
same,normalized growth,"locus YDR502C, strain sam2, active compounds read low",0.98
same,normalized growth,"locus YEL003W, strain gim4, active compounds read low",0.975
same,normalized growth,"locus YEL037C, strain rad23, active compounds read low",0.957
same,normalized growth,"locus YEL061C, strain CIN8 (second series), active compounds read low",0.966
same,normalized growth,"locus YEL061C, strain CIN8, active compounds read low",0.993
same,normalized growth,"locus YER015W, strain faa2, active compounds read low",0.99
same,normalized growth,"locus YER016W, strain bim1, active compounds read low",0.968
same,normalized growth,"locus YER110C, active compounds read low",0.971
same,normalized growth,"locus YER111C, strain swi4, active compounds read low",0.969
same,normalized growth,"locus YER155C, strain BEM2 (second series), active compounds read low",0.973
same,normalized growth,"locus YER155C, strain BEM2, active compounds read low",1
same,normalized growth,"locus YER167W, strain BCK2, active compounds read low",0.986
same,normalized growth,"locus YFR010W, strain ubp6, active compounds read low",0.951
same,normalized growth,"locus YGL078C, strain dbp3, active compounds read low",0.976
same,normalized growth,"locus YGL086W, strain mad1, active compounds read low",0.984
same,normalized growth,"locus YGL167C, strain pmr1, active compounds read low",0.965
same,normalized growth,"locus YGL173C, strain kem1, active compounds read low",0.979
same,normalized growth,"locus YGL227W, strain vid30, active compounds read low",0.974
same,normalized growth,"locus YGL240W, strain doc1, active compounds read low",0.978
same,normalized growth,"locus YGL248W, strain PDE1, active compounds read low",0.991
same,normalized growth,"locus YGL253W, strain hxk2, active compounds read low",0.908 (active)
same,normalized growth,"locus YGR078C, strain PAC10, active compounds read low",1
same,normalized growth,"locus YGR135W, strain pre9, active compounds read low",0.972
same,normalized growth,"locus YGR229C, strain SMI1, active compounds read low",1.01
same,normalized growth,"locus YGR252W, strain gcn5, active compounds read low",1.01
same,normalized growth,"locus YHR013C, strain ard1, active compounds read low",0.951
same,normalized growth,"locus YHR027C, strain rpn1, active compounds read low",0.972
same,normalized growth,"locus YHR030C, strain SLT2, active compounds read low",0.983 and 0.956
same,normalized growth,"locus YHR079C, strain IRE1 (second series), active compounds read low",0.96
same,normalized growth,"locus YHR079C, strain IRE1, active compounds read low",0.961
same,normalized growth,"locus YHR094C, strain hxt1, active compounds read low",0.977
same,normalized growth,"locus YHR129C, strain ARP1, active compounds read low",0.987
same,normalized growth,"locus YHR142W, strain chs7, active compounds read low",0.901
same,normalized growth,"locus YHR200W, strain rpn10, active compounds read low",0.974
same,normalized growth,"locus YIL066C, strain RNR3, active compounds read low",0.985
same,normalized growth,"locus YIL073C, strain SPO22, active compounds read low",0.961
same,normalized growth,"locus YIL125W, strain kgd1, active compounds read low",0.99
same,normalized growth,"locus YIR030C, strain dcg1, active compounds read low",0.967
same,normalized growth,"locus YJL092W, strain hpr5, active compounds read low",0.972
same,normalized growth,"locus YJL095W, strain BCK1 (second series), active compounds read low",0.975
same,normalized growth,"locus YJL095W, strain BCK1, active compounds read low",0.98 and 1
same,normalized growth,"locus YJL115W, strain asf1, active compounds read low",0.983
same,normalized growth,"locus YJL129C, strain trk1, active compounds read low",0.877
same,normalized growth,"locus YJL134W, strain LCB3, active compounds read low",0.989
same,normalized growth,"locus YJL154C, strain vps35, active compounds read low",0.974
same,normalized growth,"locus YJL164C, strain tpk1, active compounds read low",0.981
same,normalized growth,"locus YJL166W, strain qcr8, active compounds read low",0.952
same,normalized growth,"locus YJL168C, strain set2, active compounds read low",0.965
same,normalized growth,"locus YJL187C, strain SWE1 (second series), active compounds read low",0.979
same,normalized growth,"locus YJL187C, strain SWE1, active compounds read low",0.975
same,normalized growth,"locus YJR043C, strain POL32, active compounds read low",0.985
same,normalized growth,"locus YJR066W, strain TOR1, active compounds read low",0.929
